Screening data (PubChem)
CRFR2-BP ag – agonists of human CRF-binding protein/CRF-R2 receptor complex; HEK293 CRF-R2/CRF-BP, calcium dye fluorescence (FLIPR); percent of saturating CRF peptide response; activation, % at 13.2 µM; 0.46% of 350,000 active; AID 588473;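 active = activation of at least 50%, plus an integration ratio under a set limit after plate pattern correction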;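 note: plate controls were neutral control wells without compound for no effect and CRF at EC100 for full effect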
CRFR2-BP antag – antagonists of CRF-binding protein/CRF-R2 receptor complex; HEK293 CRF-R2/CRF-BP, CRF-induced calcium fluorescence; 0.59% of 350,000 active; inhibition, % at 11.8 µM;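 active = inhibition of the ligand-induced calcium signal above about 50% at the single tested concentration, limit read from the data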
NTR1 agonist – agonists of human neurotensin receptor NTR1; P30989; NTR1-U2OS beta-arrestin-GFP spot imaging, agonist mode; activation, % at 20 µM; 0.17% of 330,000 active;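 active = activation at or above 40% of the spot to cytoplasm intensity ratio, with at least 20 cells analyzed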;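 note: 0% = DMSO without peptide and 100% = 100 nM NTR1 peptide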
Target sequence (P30989 whole entry, looked up): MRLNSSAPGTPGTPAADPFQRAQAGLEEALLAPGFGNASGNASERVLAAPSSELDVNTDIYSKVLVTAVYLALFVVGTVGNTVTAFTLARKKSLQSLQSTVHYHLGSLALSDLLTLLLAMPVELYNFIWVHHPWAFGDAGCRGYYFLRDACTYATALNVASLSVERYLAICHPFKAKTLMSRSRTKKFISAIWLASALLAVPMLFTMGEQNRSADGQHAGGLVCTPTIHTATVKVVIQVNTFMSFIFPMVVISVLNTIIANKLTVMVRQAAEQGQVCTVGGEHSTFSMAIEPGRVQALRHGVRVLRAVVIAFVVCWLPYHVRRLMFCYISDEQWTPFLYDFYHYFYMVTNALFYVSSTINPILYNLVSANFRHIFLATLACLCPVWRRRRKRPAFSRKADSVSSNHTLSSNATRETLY
V-ATPase pH – yeast V-ATPase proton transport regulation by pHLuorin; response, % at 10 µM; S. cerevisiae, pHLuorin cytosolic pH fluorescence; AID 504577; 0.37% of 350,000 active; in the data active = response mostly above about 7.3%, no sharp cut-off; inactive = mostly below about 5.4%; note: actives read high
NTR1 ag confirm – confirmation of agonists of human NTR1; 38% of 480 active; AID 504550; activation, % at 20 µM; NTR1-U2OS beta-arrestin-GFP translocation imaging; shares compounds with NTR1 agonist;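 active = mean activation at 20 µM of at least 40%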;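 note: 0% = DMSO without peptide and 100% = 100 nM NTR1 peptide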
Starred values were filed as active, the others as inactive; . = no result given. Rows were chosen to be rich in hits. Some 1.5% of all compounds tested hit in one or more screens of this group.

SMILES	CRFR2-BP ag	CRFR2-BP antag	NTR1 agonist	V-ATPase pH	NTR1 ag confirm
Cc1nn2c(=O)cc(CSCC(=O)Nc3ccccc3Cl)nc2s1	0.5	6.0	-1.9	-2.0	.
Cc1cc(C)cc(OCC(O)CN2CCC(CN3C(=O)c4cccc5cccc(c45)C3=O)CC2)c1 (stereo unspecified)	-5.1	-10.4	47.7*	9.7	57.8*
NC(=O)c1ccccc1NC(=O)c1ccccc1Cl	0.1	4.3	1.6	-0.1	.
CC[C@@H](C(=O)[C@@H](C)[C@@H](O)[C@H](C)CCc1ccc(C)c(O)c1C(=O)O)[C@H]1O[C@](CC)([C@H]2CC[C@](O)(CC)[C@H](C)O2)C[C@@H]1C	118.4*	-2.4	53.2*	1.4	62.5*
Cc1cccc(OCc2n(CC(=O)OC3CC(C)CCC3C(C)C)c3ccccc3[n+]2C)c1 (stereo unspecified)	18.1	-105.3	92.5*	-1.1	101.0*
O=C(CSc1nnc(-c2ccc3c(c2)OCO3)o1)Nc1ncc(Cl)cc1Cl	-0.8	6.4	-0.4	0.4	.
O=C(O)Cn1c(-c2ccccn2)nc2ccccc21	3.1	4.9	-0.5	1.7	.
O=C1CCC[C@@H]2Cc3nc4cc5c(cc4cc3[C@@H]3CCN1[C@H]23)OCO5	-0.8	-2.9	.	3.8	.
O=C(c1ccco1)N(Cc1ccc([N+](=O)[O-])cc1)c1ccc(Br)cc1	-1.9	33.8	-1.9	1.7	.
CCOc1cc(/C=C2\C(=O)ON=C2C)ccc1OCc1ccccc1	48.9	-38.1	59.8*	4.0	84.3*
C=C(C)COc1ccc(-c2nc(N)ncc2-c2ccc(Cl)cc2)c(O)c1	2.7	6.4	69.5*	3.6	25.8
NC1(C(=O)O)CSSC1	-2.2	11.8	.	-1.7	.
CCCC1Cc2nc(Cl)c(C#N)cc2CO1 (stereo unspecified)	-0.5	6.4	0.4	0.1	.
COc1cc(C=C2C(=O)c3ccccc3C2=O)ccc1O	-0.9	25.7	3.3	-1.9	.
CCOC(=O)/C=c1\s/c(=C\c2ccc3cc(OC)ccc3c2)c(=O)n1CC(=O)NCC1CCCO1 (stereo unspecified)	34.8	-18.3	52.1*	-3.9	45.2*
NS(=O)(=O)c1cc(C(=O)OCC(=O)N2CCc3ccccc3C2)ccc1Cl	-4.1	-11.6	-0.4	0.6	.
Fc1ccc(-n2nnnc2-c2cnc(-c3cccs3)nc2C(F)(F)F)cc1	-0.3	-11.7	48.7*	1.0	66.8*
CC1(C)CC(=O)C=C(c2ccc(COC(=O)Cc3ccccc3)cc2)C1=O	-1.0	-12.0	.	4.3	.
C[C@]12CCC(=O)C=C1C=C[C@@H]1[C@@H]2CC[C@@]2(C)[C@H]1CC[C@@]21CCC(=O)O1	-0.1	-10.2	-0.9	3.0	.
O=C(c1ccc(Cl)cc1)C(CN1CCCCC1)c1ccccc1 (stereo unspecified)	4.5	-4.3	49.5*	2.0	60.1*
COCCN(C(=O)COC(=O)CCOc1cccc(C)c1)c1c(N)n(Cc2ccccc2)c(=O)[nH]c1=O	2.6	-4.7	-0.3	9.0	.
Cc1cc(/C=C2\C(=N)N3N=C(c4ccco4)SC3=NC2=O)c(C)n1Cc1ccccc1	45.1	-31.3	0.2	0.7	.
CC(C)c1ccc([N+](=O)[O-])cc1S(=O)(=O)N1CCN(C)CC1	1.5	18.1	0.3	2.9	.
COc1ccc(/C=C2/NC(=O)CNC2=O)cc1	0.4	10.6	-1.5	-2.4	.
O=C1ON=C(c2ccc(Cl)cc2)/C1=C/c1ccc(O)cc1	17.2	-12.5	66.0*	.	97.6*
SMILES	CRFR2-BP ag	CRFR2-BP antag	NTR1 agonist	V-ATPase pH	NTR1 ag confirm
Oc1ccc(/C=N/N2CCN(C3c4ccccc4-c4ccccc43)CC2)cc1	1.4	-9.1	37.5	-0.1	.
CC1(C)CC(=O)C=C(c2cccc(Cl)c2O)C1	-4.0	-1.7	2.5	-0.6	.
CC(C)c1nnc(NC(=O)c2ccc3ccccc3c2)s1	0.6	-31.3	44.6*	-0.5	20.6
O=C(/C=C/c1ccc(OCCCF)cc1)Nc1ccnc(-c2ccncc2)n1	-0.8	5.5	55.8*	1.4	-8.0
CN(C)c1ccc(-n2cccc2/C=C/[N+](=O)[O-])cc1	-0.6	-12.9	63.1*	-2.0	66.4*
C[C@@H](NC(=O)c1[nH]cnc1C(=O)Nc1cccc(Cl)c1)c1ccccc1	0.1	-0.1	45.0*	1.7	21.5
COc1ccc2nc(-c3ccccc3)nc(SC)c2c1	4.8	13.9	.	-2.2	.
Oc1ccc(/C=N/N2CCN(C3c4ccccc4-c4ccccc43)CC2)c(O)c1	2.6	-61.5	43.1*	1.8	5.8
Cc1ccc(-n2nnc3c(=O)oc4ccccc4c32)cc1	-3.0	40.4	57.7*	-1.5	19.8
COC(=O)c1ccc(/C=C/C(=O)OCC(=O)Nc2sccc2C(N)=O)cc1	1.9	28.6	45.2*	-0.5	77.1*
C/C(=N\OCc1ccccc1)c1c(O)cc(C(C)C)n(-c2ccccc2)c1=O	-0.2	23.2	1.9	6.3	.
CC(C)OC(=O)c1ccc(NC(=O)c2ccccc2)cc1	9.0	-62.8	0.3	-6.2	.
Cc1ccc(N2CCN(C(=O)C3CCCN(c4ncnc5c4nc4n5CCCCC4)C3)CC2)c(C)c1 (stereo unspecified)	0.1	-35.5	72.7*	-2.9	29.5
FC(F)Sc1ccc(NC(=S)NC(c2ccccc2)c2ccccc2)cc1	1.1	-8.6	40.8*	1.4	-0.4
CCOc1ccc(/C=C/[N+](=O)[O-])c2ccccc12	11.6	-60.2	80.5*	5.3	65.7*
COc1cc(/C=C2\SC(=S)N(NC(=O)c3ccc(O)c(OC)c3)C2=O)ccc1O	30.7	-41.7	-0.4	-0.1	.
CC(C(=O)NCc1ccccc1Cl)N1C(=O)c2ccccc2C1=O (stereo unspecified)	-1.2	5.7	-1.4	0.8	.
Cc1cc(C)[n+](Cc2ccccc2)cc1C(N)=O	1.6	-3.4	-1.3	-1.8	.
Cn1ncc2c(Nc3cccc(Cl)c3)nc(Nc3cccc(Cl)c3)nc21	-1.4	-17.8	63.8*	-0.8	28.9
C[C@H](CO)N1C[C@H](C)[C@@H](CN(C)S(=O)(=O)c2ccc(F)cc2)Oc2ccc(NS(=O)(=O)c3ccc(F)cc3)cc2C1=O	-0.3	7.6	6.7	2.9	.
CCOC(=O)COc1ccc(/C=C/[N+](=O)[O-])c(OCC(=O)OCC)c1	0.2	-17.1	74.5*	-0.2	69.2*
